Laboratory results from PubChem BioAssay (NCATS).
“And” between values parts separate entries of the source, which are not always exact repeats. Identical values can stand only once. Results filed as inconclusive are left out. The source made the active and inactive calls. Unless noted, the call rests on the fitted dose curve; in most records, active means well fitted curve in the direction sought with a large enough effect; inconclusive means small, poorly fitted or top-dose-only effect, or another doubt; inactive means no such curve, though single readings can be large; an effect the other way counts as inactive or inconclusive.

Columns and labels:
[1] = Cell Viability - LYMP2-001 (AID 921);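 further: series mostly up to about 92 µM; 0% = DMSO only and full inhibition = tetraoctylammonium bromide control wells; nearly all actives have a fitted effect of over 70% in size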
In short: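 Human lymphoblastoid cells (Coriell), 2500 per well, were preincubated 5 hr at 37 C, then exposed to compounds in complete medium for 24 hr at 37 C. Cellular ATP was read by CellTiter-Glo luminescence; AC50 from Hill fits of concentration-response data.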

[2] = MultiTox-Fluor Cytotoxicity Assay - LYMP1-001 - Dead Cells (AID 946)
In short: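 Seed 2500 LYMP1-001 cells/well, incubate 5 hr at 37 C; add compound, 16 hr at 37 C; add MultiTox-Fluor reagent, 60 min RT; read dead-cell fluorescence Ex/Em=485/520. Normalize to DMSO and 15 uM tetraoctylammonium bromide.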

[3] = MultiTox-Fluor Cytotoxicity Assay - LYMP1-001 - Live Cells (AID 947);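 further: 0% = DMSO only and full inhibition = tetraoctylammonium bromide control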
[4] = Cell Viability - LYMP1-002 - Assay at 16 hr (AID 948);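 further: 0% = DMSO alone and full effect = 92 µM tetraoctylammonium bromide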
In short: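 Human lymphoblastoid cells (LYMP1-002), 2500/well, were preincubated 5 hr at 37 C, then exposed to compounds for 16 hr at 37 C in complete medium. Cellular ATP was read by CellTiter-Glo luminescence after 30 min at room temperature; AC50 from Hill fits.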

[5] = MultiTox-Fluor Cytotoxicity Assay - LYMP1-002 - Live Cells (AID 955); further: on the % scale 0 is the no-effect control and ±100 the full control effect
In short: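 After 16 h compound exposure at 37 C, live LYMP1-002 lymphoblastoid cells (2500/well) were quantified by cleavage of cell-permeant GF-AFC substrate, read at 405/510 nm after 60 min. Concentration-response fitted with Hill equation for AC50.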

[6] = MultiTox-Fluor Cytotoxicity Assay - LYMP1-002 - Dead Cells (AID 960); further: nearly all actives have a fitted effect of over 60% in size
In short: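 Dead-cell fluorescence (Ex/Em 485/520) after 16 h compound exposure at 37 C of LYMP1-002 lymphoblastoid cells in complete medium; AC50 by Hill equation, with data scaled between DMSO and 15 uM tetraoctylammonium bromide.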

[7] = MultiTox-Fluor Cytotoxicity Assay - LYMP1-003 - Dead Cells (AID 961); further: nearly all actives have a fitted effect of over 70% in size
In short: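 LYMP1-003 lymphoblastoid, 2500 cells/well, 5 hr settle then 16 hr cpd at 37 C; MultiTox-Fluor reagent 60 min RT; Ex/Em 485/520 dead-cell signal; norm. DMSO = 0%, 15 uM tetraoctylammonium bromide = 100%; Hill AC50.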

[8] = MultiTox-Fluor Cytotoxicity Assay - LYMP1-003 - Live Cells (AID 962);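 further: 0% = DMSO only and full loss = 92 µM tetraoctylammonium bromide; cytotoxic hits lower the live-cell protease signal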
In short: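 Live-cell protease activity (GF-AFC substrate, 405/510 nm, 60 min at room temperature) after 16 h, 37 C compound exposure of human lymphoblastoid LYMP1-003 cells; concentration-response fitted to the Hill equation for AC50.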

[9] = Cell Viability - LYMP1-003 - Assay at 24 hr (AID 963);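 further: plate controls were DMSO only for no effect and tetraoctylammonium bromide positive control for full effect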
In short: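 Concentration-response qHTS: ATP loss measured by CellTiter-Glo luminescence after 24 h compound exposure at 37 C. Cells were LYMP1-003 human lymphoblastoid, 2500 per well. AC50 derived via standard Hill equation modeling.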

[10] = Cell Viability - LYMP1-003 - Assay at 40 hr (AID 964); further: series mostly up to about 92 µM; on the % scale 0 is the no-effect control and ±100 the full control effect; nearly all actives have a fitted effect of over 60% in size
In short: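 Viability is taken as cellular ATP, read by CellTiter-Glo luminescence after 40 h of compound exposure at 37 C. Cells: human lymphoblastoid line LYMP1-003 at 2500/well; AC50 values derived by Hill-equation fitting of concentration-response data.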

[11] = Cell Viability - LYMP2-004 (AID 966);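 further: plate controls were DMSO only for no effect and tetraoctylammonium bromide control for full effect; nearly all actives have a fitted effect of over 65% in size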
In short: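 AC50 values come from Hill modelling of concentration-dependent loss of intracellular ATP, measured by CellTiter-Glo luminescence. Human LYMP2-004 lymphoblastoid cells (2500/well) were exposed to compound for 24 h at 37 C.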

[12] = Cell Viability - LYMP2-005 (AID 967);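 further: series mostly up to about 92 µM; plate controls were DMSO only for no effect and 92 µM tetraoctylammonium bromide control for full effect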
In short: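 CellTiter-Glo luminescence (cellular ATP) read-out; LYMP2-005 lymphoblastoid cells, 2500/well, 5 h pre-incubation, then 24 h compound exposure at 37 C in complete medium. Tetraoctylammonium bromide positive control; AC50 by standard Hill fit.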

[13] = Cell Viability - LYMP2-009 (AID 968);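 further: series mostly up to about 92 µM; 0% = DMSO alone and the full-kill end = tetraoctylammonium bromide at 92 µM; nearly all actives have a fitted effect of over 55% in size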
[14] = Cell Viability - LYMP2-011 (AID 969);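 further: 0% = DMSO only and full inhibition = 92 µM tetraoctylammonium bromide; nearly all actives have a fitted effect of over 60% in size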
In short: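 Cytotoxicity qHTS with ATP content as read-out: lymphoblastoid cells (2500/well) exposed to compound for 24 h at 37 C, then luciferase luminescence measured. Concentration-response data fitted with the standard Hill equation to give AC50.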

[15] = Cell Viability - LYMP2-013 (AID 970);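 further: series mostly up to about 92 µM; 0% = DMSO only and full inhibition = tetraoctylammonium bromide control; nearly all actives have a fitted effect of over 55% in size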
In short: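 qHTS cytotoxicity: ATP-dependent luminescence (CellTiter-Glo, 30 min room temperature) read after 24 h compound exposure at 37 C of 2500 LYMP2-013 lymphoblastoid cells per well. Concentration-response fitted with Hill equation to give AC50.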

[16] = qHTS assay for small molecule agonists of the antioxidant response element (ARE) signaling pathway measured by Nrf2-dependant transcriptional activity (AID 720636; active means well fitted curve in the direction sought with a large enough effect in the repeat runs; an effect the other way counts as inactive or inconclusive;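 further: HepG2 cells with an ARE-driven luciferase reporter; % of control where 0% means no effect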)
In short: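 Nrf2-dependent transcription is measured in ARE-luc HepG2 cells: compound is applied for 16 hr at 37 C after a 6 hr attachment period, and luciferase activity is quantified by luminescence using ONE-Glo.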

[17] = qHTS assay for small molecule antagonists of the retinoid-related orphan receptor gamma (ROR-gamma) signaling pathway - cell viability counter screen (AID 720652; active means well fitted curve in the direction sought with a large enough effect in the repeat runs; an effect the other way counts as inactive or inconclusive;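 further: CHO reporter cells with doxycycline-induced ROR-gamma expression; series mostly up to about 92 µM; compound exposure lasted 16 hr before ATP read; on the % scale 0 is the no-effect control and ±100 the full control effect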)
In short: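 Cytotoxicity counter screen: intracellular ATP (CellTiter-Glo luminescence) measured in the doxycycline-induced CHO RORE-luciferase reporter line after 16 hr compound exposure at 37 C, 5% CO2.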

[18] = qHTS assay for small molecule agonists of the antioxidant response element (ARE) signaling pathway measured by Nrf2-dependant transcriptional activity - cell viability counter screen (AID 720653; active means well fitted curve in the direction sought with a large enough effect in the repeat runs; an effect the other way counts as inactive or inconclusive; further: on the % scale 0 is the no-effect control and ±100 the full control effect); settings: ARE-bla HepG2 viability, CellTiter-Glo ATP luminescence, 16 h; hits give low values
In short: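 ARE-bla HepG2 cells (2,000/well) rested 5 hrs at 37C/5% CO2, then exposed to compounds in DMSO for 16 hrs. Viability was read in the same wells as intracellular ATP by luminescence, 30 min at room temperature after reagent addition.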

[19] = qHTS assay for cell viability of HEK293 cells (AID 743288); settings: ATP luminescence (CellTiter-Glo), 18 h, hits give low values; further: on the % scale 0 is the no-effect control and ±100 the full control effect; nearly all actives have a fitted effect of over 50% in size
In short: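 After 18 h compound exposure at 37 C, parental HEK293 cells (2,000/well) are lysed with CellTiter-Glo and luminescence is read following 30 min at room temperature.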

[20] = qHTS assay for cell viability of the p53RE-bla HCT-116 cell line (AID 743292); further: on the % scale 0 is the no-effect control and ±100 the full control effect; nearly all actives have a fitted effect of over 55% in size
In short: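 ATP-based luminescence, 16 h compound exposure at 37 C, p53RE-bla HCT-116 cells at 4,000/well.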

Measured: max response

C=C(C)[C@H]1CC=C(C)C(=O)C1
inactive: [1] | [2] | [3] | [4] | [5] | [6] | [7] | [8] | [9] | [10] | [11] | [12] | [13] | [14] | [15] | [16] | [17] | [18] -9.52% and 8.39% | [19] -10.1% and -1.01% | [20]

C=CC(C)(O)CCC=C(C)C (stereo not given)
inactive: [1] | [2] | [3] | [4] | [5] | [6] | [7] | [8] | [9] | [10] | [11] | [12] | [13] | [14] | [15] | [16] | [17] | [18] 12.9% and 1.07% | [19] 5.28% and -11.2% | [20]

COS(C)(=O)=O
inactive: [1] | [2] | [3] | [4] | [5] | [6] | [7] | [8] | [9] | [10] | [11] | [12] | [13] | [14] | [15] | [16] | [17] | [18] -2.28% | [19] 1.66% | [20]

Cc1occc(=O)c1O
inactive: [1] | [2] | [3] | [4] | [5] | [6] | [7] | [8] | [9] | [10] | [11] | [12] | [13] | [14] | [15] | [16] | [17] | [18] 5.21% | [19] 0.312% | [20]

CC1=CC(=O)CC(C)(C)C1(O)/C=C/C(C)=C\C(=O)O (stereo not given)
inactive: [1] | [2] | [3] | [4] | [5] | [6] | [7] | [8] | [9] | [10] | [11] | [12] | [13] | [14] | [15] | [16] | [17] | [18] 6.26% | [19] 11% | [20]
